Screening results (PubChem BioAssay)
Rows were chosen to be rich in hits. Some 2.6% of all compounds tested hit in one or more screens of this group.
NR2F2 inh: NR2F2 (human) inhibition, primary screen. P24468. HEK293T NGFI-A luciferase reporter, luminescence. 370,000 tested, 0.7% active. inhibition, % at 8.6 µM. AID 686940;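 active = inhibition above a per-plate cutoff, mean inhibition of test wells between control levels plus 3 SD, cut at about 38% in these data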;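 note: cells cotransfected with COUP-TFII expression vector driving the NGFI-A reporter; 0% = median of COUP-TF2 test wells and 100% = reporter-only cells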
Target sequence (P24468 whole entry, looked up): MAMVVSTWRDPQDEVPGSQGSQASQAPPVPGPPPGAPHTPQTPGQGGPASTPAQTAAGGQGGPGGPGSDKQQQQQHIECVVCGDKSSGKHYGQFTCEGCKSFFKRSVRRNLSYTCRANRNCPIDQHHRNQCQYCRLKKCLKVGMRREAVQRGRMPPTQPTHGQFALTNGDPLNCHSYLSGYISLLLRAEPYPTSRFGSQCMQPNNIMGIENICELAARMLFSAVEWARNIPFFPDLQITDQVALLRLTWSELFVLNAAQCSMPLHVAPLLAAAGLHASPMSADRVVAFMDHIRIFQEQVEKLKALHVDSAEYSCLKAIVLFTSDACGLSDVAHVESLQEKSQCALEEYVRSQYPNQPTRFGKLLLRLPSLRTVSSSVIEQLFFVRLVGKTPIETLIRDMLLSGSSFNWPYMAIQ
TAG inh: triacylglycerol accumulation inhibition; H9c2 cells, Nile Red lipid (TAG) fluorescence; cells loaded with 200 µM oleic acid; inhibition, % at 12.5 µM; 230,000 tested, 0.66% active; AID 651582;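 active = pattern-corrected inhibition of lipid staining of at least 50% with the nuclear-stain viability signal not falling by more than 50%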;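 note: 0% = DMSO wells and 100% = triacsin C control wells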
697 NFkB inh: inhibitors of the PMA/ionomycin-induced NF-kB reporter in 697 B cells. inhibition, % at 4 µM. 330,000 tested, 0.33% active. 697 B-cell NF-kB luciferase reporter, 16 h; in the data active = inhibition above about 35%
Jurkat NFkB inh: inhibitors of the PMA/ionomycin-induced NF-kB reporter in Jurkat cells; PMA/ionomycin-induced NF-kB luciferase reporter, luminescence; inhibition, % at 4 µM; 330,000 tested, 0.53% active; AID 435003; in the data active = inhibition above about 50%
H9c2 protect: myocardial damage modulation in H9c2 cells | H9c2 cardiomyocytes, H2O2 injury protection, ATPLite, 2 h | protection from H2O2 cell death, % at 20 µM | 360,000 tested, 0.63% active;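 active = compounds giving at least 50% protection of heart cells from peroxide-induced death in the single-dose screen, raw or plate-pattern-corrected value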;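 note: 0% = DMSO wells with peroxide and 100% = DMSO wells without peroxide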
Gli-Sufu block: Gli-Sufu pathway antagonism | 340,000 tested, 0.74% active | inhibition, % at 5 µM | Sufu-KO-LIGHT fibroblasts, Gli luciferase reporter luminescence;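 active = inhibition above about 55%, limit read from the data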;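 note: 0% = DMSO-treated cells and 100% = wells with medium but no cells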
Gli antag conf: confirmation of Gli-SUFU pathway antagonists; shares compounds with Gli-Sufu block; Sufu-KO-LIGHT cells, Gli luciferase reporter, luminescence; inhibition, % at 5 µM; 2,500 tested, 40% active;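 active = mean inhibition at 5 µM reaching about 45%, limit read from the data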;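 note: plate controls were DMSO-treated cells for no effect and wells lacking cells for full effect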
Gli cytotox: cytotoxicity counter-screen for Gli-SUFU antagonists. shares compounds with Gli-Sufu block. Sufu-KO-LIGHT cells cytotoxicity, ATP luminescence. cytotoxicity, % at 5 µM. 2,500 tested, 32% active;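 active = mean cytotoxicity at 5 µM above about 25%, limit read from the data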;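 note: cells exposed to compound overnight for roughly 16 to 18 hours; plate controls were DMSO wells with cells for no effect and medium without cells for full effect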
Wnt3a counter: counter-screen for Gli-SUFU antagonists: Wnt3a reporter inhibition; Wnt-LIGHT cells, Wnt3a-driven luciferase reporter, luminescence; AID 651995; inhibition, % at 6.25 µM; shares compounds with Gli-Sufu block; 2,500 tested, 20% active;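 active = mean inhibition above about 25%, limit read from the data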
An asterisk follows results filed as active; · = no result shown.

SMILES	NR2F2 inh	TAG inh	697 NFkB inh	Jurkat NFkB inh	H9c2 protect	Gli-Sufu block	Gli antag conf	Gli cytotox	Wnt3a counter
O=C(Cc1c(F)cccc1Cl)OCC(=O)c1ccc[nH]1	-29	-28	14	5	-3	56*	13	7	-10
COc1cccc(CNC(=O)C(NS(=O)(=O)c2ccc3c(c2)CCN3C(C)=O)C(C)C)c1 (stereo not drawn)	6	·	-11	-6	0	61*	-3	24	-31
Cc1ccc(-n2nc3c([n+]2[O-])CCc2c-3no[n+]2[O-])cc1	-8	·	-20	42	-2	1	·	·	·
COC(=O)C1=C(C)N(Cc2ccc(C(F)(F)F)cc2)C(=NCc2ccc(C(F)(F)F)cc2)NC1c1ccccc1C(F)(F)F (stereo not drawn)	-6	·	·	·	·	·	·	·	·
CCCCCCn1c(-c2ccc(Cl)cc2Cl)csc1=Nc1ccccc1	-1	·	·	·	·	·	·	·	·
Cc1ccc(S(=O)(=O)NCCC2=CCCCC2)cc1C(N)=O	7	·	-26	19	-13	58*	47*	19	19
CC(=O)NC(=S)Nc1ccccc1C(=O)NC1CCCCC1	1	-7	6	7	5	-8	·	·	·
COC(=O)C1CN(Cc2ccc(Cl)cc2)CCS(=O)(=O)N1Cc1cn(Cc2ccccc2)nn1 (stereo not drawn)	2	·	·	·	·	·	·	·	·
CCOC(=O)N1CCN(C(=O)c2ccc(CSc3ccc(Cl)cc3)cc2)CC1	-5	·	13	27	-12	58*	48*	17	0
O=C(NC(=S)Nc1ccccc1O)c1cccnc1	1	·	8	-9	-3	82*	17	-11	-8
C=CS(=O)(=O)N(Cc1nnn(Cc2ccccc2)c1Br)[C@@H](CC(C)C)C(=O)OC	8	·	·	·	·	·	·	·	·
O=C(NC1CCCCN(Cc2ccc(Cl)cc2)C1=O)c1ccc2ccccc2c1 (stereo not drawn)	-5	·	·	·	·	·	·	·	·
O=C(NCCc1ccc(F)cc1)c1ccc2c(=O)n3c(nc2c1)CCC3	-13	15	-21	-32	13	96*	-8	14	-114
CC(C)n1c(NCCc2ccccc2)nc2c1c(=O)n(C)c(=O)n2C	19	-219	-58	23	-18	51	59*	38*	-5
CN(C)c1ccc(N=Nc2ccc3ncccc3c2)cc1	-70	-1	·	·	-17	-127	·	·	·
CCC(/C=C1\Sc2ccc(OC)cc2N1CC)=C\c1sc2ccc(OC)cc2[n+]1CCCS(=O)(=O)[O-]	-3	·	18	-6	-20	70*	82*	40*	5
CCOc1ccc(NC(=O)CCSc2nnc(C)s2)cc1	0	7	8	3	-6	53	17	-2	3
Cc1ccc(S(=O)(=O)N2CCC(C(=O)N[C@@H](C)C(=O)Nc3ccc4c(c3)OCO4)CC2)cc1	1	·	-11	-14	-4	53	21	15	-4
COC(=O)[C@]12C[C@H](CC(=O)N3CCN(C(=O)C4CC4)CC3)C(=O)N(CCc3ccc(OC)c(OC)c3)C1=C[C@H](C1CCCC1)O[C@@H]2C	-5	·	·	·	·	·	·	·	·
C[C@@H]1OC(C2CCCCC2)N(C)[C@H]2C[C@H]3c4[nH]c5cccc(-c6cccc(F)c6)c5c4CCN3C(=O)[C@@H]12 (stereo partly drawn)	2	·	·	·	·	·	·	·	·
O=C(Cn1ccc([N+](=O)[O-])n1)c1ccccc1	-1	-2	-14	-17	-7	51	8	21	-5
COC(=O)[C@]12C[C@H](CC(=O)N3CCC(c4ccccc4)CC3)C(=O)N(Cc3ccc(Cl)cc3Cl)C1=C[C@H](C(C)(C)C)O[C@@H]2C	-5	·	·	·	·	·	·	·	·
COc1ccccc1CCNC(=O)CNC(=O)c1ccc2ccccc2c1	21	·	-12	1	-2	57*	9	9	-27
COC(=O)c1ccc(OCC(O)CN2CCc3cc(OC)c(OC)cc3C2c2ccccc2)cc1 (stereo not drawn)	3	·	2	18	-12	58*	27	19	-59
N#Cc1c(C(F)(F)F)cc(-c2ccccc2)nc1SCC(=O)Nc1sc2c(c1C#N)CCC2	10	13	-11	8	-1	68*	76*	10	54*
CCOc1ccccc1NC(=O)COC(=O)c1c(CC)noc1C	24	5	5	-7	-2	67*	24	9	1
